In PubChem BioAssay AID1347426 (Functional Genomics Laboratory (NCATS/FGL), 2020) one finds median seed-adjusted z-score data, which are given here for 108 sequences.

The whole screen tested about 31,000 sequences, of which about 1,400 (4.5%) were called active.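 The calls were made as follows: active = median seed-adjusted z-score above 1 or below -1; inactive = the rest.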 Many of the other results were omitted from the sample, so actives are more common in it than they were.

The assay can be described thus: Novel Modifiers of Survival Motor Neuron (SMN) Protein: Gene Identification via Genome-wide siRNA Screen.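 Also: luminescence tracks full-length SMN protein made from the SMN2 reporter.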 To be noted: HEK293T SMN2-luciferase reporter, siRNA knockdown, 72 h; actives lie on both sides. Summed up:
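siRNA screen, 10418 genes ×3 siRNAs; 1 pmol/well, lipid reverse transfection into HEK293T SMN2-luc reporter line. 72 h, 37 °C, 5% CO2; ONE-Glo readout. Data: neg-ctrl normalized, log10, MAD; hit = MAD >1.0 or < -1.0.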
As for GAUAAUGGAAGGUGAAUUUTT against PMS2L3, the median seed-adjusted z-score was 0.175 (inactive). With CAUCCACACUGCAAUGAUATT against PILRB, the median seed-adjusted z-score was 0.0351 (inactive). The value for CAAAUUGAGUCACUCUUAATT against MGAT2 was -0.124 (inactive). In the case of AGAUCUACAUCGUGAUGAATT against CDC2L1, the median seed-adjusted z-score is -1.14 (active). On to AGACCUCGAUUUCACAGUATT against PRMT8, for which the median seed-adjusted z-score is 0 (inactive). GCUUACAUAGCAAAUCUAATT against ST8SIA2: the median seed-adjusted z-score was 0.516 (inactive).

Turning to GGAGGUUUGUAGAAUAUGUTT against XYLT1, the median seed-adjusted z-score is -0.274 (inactive). As to GAGUGUUCAGCAAACCGUATT against MED20, the median seed-adjusted z-score is -1.66 (active). Take GGGAAUUUCUGACCUAGUATT against ABCD3: the median seed-adjusted z-score was -0.24 (inactive). Take GCCUCCAAAGGUUACAUUUTT against UBE2E1: the median seed-adjusted z-score is 0.888 (inactive).

Consider AAGUACAUAUAACCACUUATT against RAB14, for which the median seed-adjusted z-score was -0.0567 (inactive). Turning to GCAUAUACCAUCGCUGUAATT against SUPT16H, the median seed-adjusted z-score is 1.2 (active). In the case of GGAUCGACCCAACCUAUGUTT against XYLT2, the median seed-adjusted z-score was 0.148 (inactive). Take GUUCCGAAGUGGUCUCAUUTT against MINPP1: the median seed-adjusted z-score was -0.0107 (inactive). Turning to UAAUCAAGCUGAAAACAGATT against TRYX3, the median seed-adjusted z-score was 2.3 (active). In the case of CUAGGAGUCAAAGAAAAUATT against RNPS1, the median seed-adjusted z-score was 0 (inactive). On to GCAACUUGUGAAUCUAGGATT against VCAM1, for which the median seed-adjusted z-score is 0.19 (inactive). As to GGACAUCUAUGUUAUAUGUTT against TRIM65, the median seed-adjusted z-score was -0.599 (inactive). Under GAGCAGUACAGAACAGGAATT against HAAO stands 0.214 (inactive).

For the sequence UGAGUAUGCCUACCUCAAATT against HNF4A, the median seed-adjusted z-score was -0.0274 (inactive).

Take GACCUGGGCAGAUUCCAAATT against MMP9: the median seed-adjusted z-score is -1.15 (active). Turning to CACUCGAAGCAGUUUGGAATT against SMS, the median seed-adjusted z-score is 0.186 (inactive). Under GAUGAGACUUUGACUAUAATT against FGD6 stands 0.536 (inactive). On to GAGUCACAAUUGAUCCGGATT against TOP2A, for which the median seed-adjusted z-score is -0.187 (inactive). GGAUGUGCACUCUCAUUGATT against COPA: the median seed-adjusted z-score was -0.807 (inactive).

On to GCAGUGCGUUCAGUGCAAATT against FHL2, for which the median seed-adjusted z-score is 0.475 (inactive). Under CUAUAGGAAUGUUGAAUAATT against WDR33 stands 3.27 (active); under GCCCUAGAAAGGUCACUGATT against AKR1CL1, 0.488 (inactive); under GCAUUUGUAGGGUUACGGATT against GABRG1, 0.312 (inactive). For the sequence GCUUGCACUUAAUCUCACATT against LAMB2, the median seed-adjusted z-score was 1.12 (active).

For AUGUCACGCUGGUGCCCUATT against IFI30, the median seed-adjusted z-score is 0.401 (inactive). On to GUCCUUAUCUUUGCAAAUATT against ARL5B, for which the median seed-adjusted z-score was -0.506 (inactive).

Turning to GGCUGUACAUAGUCCUUUUTT against SNRPB, the median seed-adjusted z-score is -3.17 (active). With GGGAAGUCUUUUAAUCGUATT against ZNF780B, the median seed-adjusted z-score was -0.332 (inactive). On to GGAUUCUCAGUUACACUUATT against SLC25A3, for which the median seed-adjusted z-score is -0.495 (inactive). Regarding CUAUGACGACUUAUCCAAATT against ATP5A1, the median seed-adjusted z-score is -0.974 (inactive).

In the case of CCGUCUACGUGACCAUUGATT against ABCC1, the median seed-adjusted z-score was 0 (inactive). For the sequence GCAAGACCUAAGCAAACUATT against BXDC1, the median seed-adjusted z-score was 0.173 (inactive). GUAUAUCAGUUCCAGUUUATT against RANBP3: the median seed-adjusted z-score is -0.211 (inactive).

Consider GGAUAGAUGUUUCUAUCAATT against SUZ12, for which the median seed-adjusted z-score is -1.65 (active). On to CAUCUGAUCCGGGAAAUCATT against GALNT14, for which the median seed-adjusted z-score was 0 (inactive). Take CCGCAGAUCCUGUAGACUATT against PARD3B: the median seed-adjusted z-score was 0.306 (inactive). GCACAGUAGUCACCAAUGATT against FUCA2: the median seed-adjusted z-score is 0.562 (inactive).

Consider CGGUCAAUGUUCUAAAGAUTT against CACNG5, for which the median seed-adjusted z-score was -0.41 (inactive). Turning to GCAUCAACAAUAUCCGGGATT against FARSA, the median seed-adjusted z-score is -0.158 (inactive). Take CAUGGAAGAUCUGACCAUATT against MEOX2: the median seed-adjusted z-score was 1.36 (active). In the case of AGUCAGCUCCGAUACUUCATT against CAPN10, the median seed-adjusted z-score is 0.364 (inactive). With GACGUAACAUCAACAGAUATT against SV2B, the median seed-adjusted z-score was -0.43 (inactive). As for GCAGUUUCGAAAUCAACGATT against TEX14, the median seed-adjusted z-score was -0.107 (inactive). Regarding AAAAGAACGAGGAAGUUAUTT against CACNG2, the median seed-adjusted z-score is 0.00759 (inactive). As to AGAGAGUGGUUUUUCCUCCTT against WWP2, the median seed-adjusted z-score is -0.685 (inactive). On to GGUUAUCAAUGACGAGCAATT against EP400, for which the median seed-adjusted z-score is 1.83 (active). Regarding CCAUUAUUGCUGCCCGGAATT against PGM5, the median seed-adjusted z-score is -0.0543 (inactive). In the case of GAAGAACCCUGGUCUUUCATT against CARD14, the median seed-adjusted z-score is -0.104 (inactive). In the case of GUGCUAACUCAAUUCCAUATT against SSBP3, the median seed-adjusted z-score is 0.00592 (inactive). As to CAACCUUUCUUGUUAGUAATT against DHRS7, the median seed-adjusted z-score is 0.255 (inactive). In the case of GGUCUAAACUUGAUCCAAATT against CCAR1, the median seed-adjusted z-score is -1.18 (active).

Regarding GCGUAUGGGAUUACAAGAATT against PAFAH1B1, the median seed-adjusted z-score was 0.391 (inactive). For the sequence AGAGGAUCAAGGUUUUAAATT against APBA2, the median seed-adjusted z-score is 1.66 (active).

As to GUCUGUAGUUCACCCGUUATT against USP9Y, the median seed-adjusted z-score is 0.012 (inactive). Consider GGAAGUAUCAGAUCUUGAATT against CYFIP2, for which the median seed-adjusted z-score was -0.322 (inactive). With CAAGCCUGAUUUCCACCUATT against DTD1, the median seed-adjusted z-score is -1.58 (active).

On to GCGCAGCUCUGGAAUUUGATT against OXCT2, for which the median seed-adjusted z-score is -0.449 (inactive). The value for GGAAGAAUGUGGUUUGCGATT against GFOD2 was -0.0447 (inactive); that for GGCUACAAUUUAAGACGAUTT against TNR was 0.498 (inactive). Take GGAGAGAGCAGUUUCAACATT against HSPB8: the median seed-adjusted z-score was 0.207 (inactive). Turning to CAAUCCUGACUCAAACUAATT against RAG2, the median seed-adjusted z-score is 0.138 (inactive).

GAAUCAGAAUACGUAGGAATT against PCDHA2: the median seed-adjusted z-score is 0.803 (inactive).

GGAAGAAAAUAGUGCUGCATT against BARX1: the median seed-adjusted z-score was 1.63 (active). Under UGUUCAGCAUAGUUGUUUUTT against SLC12A9 stands -0.0853 (inactive); under CGCUGUUCAAUGAACUAUATT against GBA2, 0.143 (inactive); under GAUGAUAUCCUACUAGGCATT against CD302, 0.0818 (inactive).

Consider GCAUCCUGUUUGUAAAUGATT against DLG4, for which the median seed-adjusted z-score was -0.498 (inactive).

As for GCAACCCACCAAUAACUAATT against ADAM29, the median seed-adjusted z-score was 0.904 (inactive). With GCACGACGACAAUAUCAUUTT against PEX3, the median seed-adjusted z-score is 0.142 (inactive). With GCCUUAAGGAUGAAGAUAATT against FOXR2, the median seed-adjusted z-score is 0.593 (inactive). GGUUAUCCUUUGCCCAGCATT against ACTL7A: the median seed-adjusted z-score is 1.1 (active).

Regarding GAUCAUCCCUUGUCUCUUUTT against CHRNA6, the median seed-adjusted z-score was 0.21 (inactive).

As to GCUCUAACCUCACUAAUCATT against ZNF256, the median seed-adjusted z-score was 0.00739 (inactive). Under GAAUUGGACUGGAUGCUAATT against DGKK stands 0 (inactive). AAAGUGGAUUGCACACAGATT against TGFB1I1: the median seed-adjusted z-score is 0.887 (inactive). The value for GAUCCUAUCGUAGACAUGATT against ZNF440 was 0.208 (inactive). GCUAGUCAAGGUUCCUAAATT against GTF2F2: the median seed-adjusted z-score was -1.14 (active).

In the case of AUCAAGUCUUCUUACAAGATT against VDAC2, the median seed-adjusted z-score was 0.648 (inactive). In the case of GGUUCAUACAGACUCUUAUTT against PJA2, the median seed-adjusted z-score was 0 (inactive).

As for GGAAUCUCAUUUUAUCGUATT against SLC7A2, the median seed-adjusted z-score is -0.245 (inactive). Under CCUACACCAUGAUCGGAAATT against KIF26B stands -0.153 (inactive); under UCCCAGCACUUAUAGCCUATT against ANKRA2, 1.26 (active). GAAUAUAACCUGCCGCUUUTT against CD44: the median seed-adjusted z-score was 0 (inactive). For the sequence GGUCUGUUCUUCUUACAGATT against PRKCB1, the median seed-adjusted z-score is 0.0463 (inactive). For the sequence CACGAAAACUUACCCAGAATT against DGUOK, the median seed-adjusted z-score is 0.0168 (inactive). As to GGCUCAUAAUGGAGCAGGUTT against TIMM13, the median seed-adjusted z-score was -0.422 (inactive). The value for GCUGACUACUUGAAGUUCATT against DYRK1A was -1.3 (active); that for GGGAGAUCUUCGACUCAUATT against ADRBK1 was 0 (inactive); that for GGCUUAUUGGAGCUCUUAATT against CSE1L was 0.425 (inactive).

As for CGAUGAACGAGUACAUUGATT against GRIA2, the median seed-adjusted z-score is -1.02 (active). As for CGAGGAACUAAGACUCAAATT against GPR151, the median seed-adjusted z-score was -0.263 (inactive). On to GGAUCUAUAGUGAUUGUCATT against TFRC, for which the median seed-adjusted z-score was 0.019 (inactive). The value for AGACGAUCCGGGUAAAGUUTT against LSM7 was -0.45 (inactive); that for UGCGCAACCUUAAGAACAATT against PRAF2 was -0.326 (inactive). On to CCAUCUUCACUGACGAGCATT against GSC, for which the median seed-adjusted z-score is 0.17 (inactive). Consider GCUAUUAUCUAAGCACGAATT against ADAMTS20, for which the median seed-adjusted z-score was 1.44 (active).

For GGCUGUCCGACUCAACAUATT against SIGLEC12, the median seed-adjusted z-score is 0.226 (inactive).

CAUUGAGAAUAAUAACAGATT against PPP3CA: the median seed-adjusted z-score is 0.74 (inactive). For the sequence CCAUGAUCCUGAUAGGCAATT against PLAT, the median seed-adjusted z-score is 0.246 (inactive).

Regarding GCAGAAACCCAGAUCGAGATT against PLAT, the median seed-adjusted z-score is 0.246 (inactive). Regarding CCAACAAGGUAGACCCAUUTT against PSMC5, the median seed-adjusted z-score is -1.06 (active). The value for GAGCCUGACUCAGUCUUUATT against AQP9 was -0.192 (inactive).
